Results taken from PubChem BioAssay (NCI).
Compounds without any hit were thinned out: in the full panel of roughly 83,000, 20% have a hit.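 The endpoint reported here, percent growth, reads 100 for growth as untreated, 0 for no net growth and -100 for all cells dead.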 A number with no mark means an inactive call. The source made the active and inactive calls. Rule for the calls: active = growth percent below 10; inactive = the rest. Where a SMILES comes first, the peptide text is derived from it. Bridges are numbered along the chain shown (N, C = ends). [ ]: non-standard residue; d: D form. The star is where a group is joined. ξ: configuration not given here. ξNMePhe(4-NMe2) = CNC(Cc1ccc(N(C)C)cc1)C(=O)O; Picolinoyl(3-OH) = O=C(c1ncccc1O)*; ξPip(4-oxo) = O=C1CCNC(C(=O)O)C1; Phg = N[CH](C(=O)O)c1ccccc1; Abu = CC[CH](N)C(=O)O

These molecules were tested on 786-0 renal (assay: NCI-60 one-dose screen, 48 h (100 = growth as untreated, 0 = no growth, -100 = all killed)). Conditions: 10 µM.

Structure (SMILES) | growth
Nc1nc2c(c(-c3nc(N)nc4c3CCc3ccccc3-4)n1)CCc1ccccc1-2 | 110%
CCOC(=O)CCCS(C)(=O)=O | 110%
COc1ccccc1NC(=O)C1=C(C)NC(C)=C(C(=O)Nc2ccccc2OC)C1c1cccc([N+](=O)[O-])c1 | 84.6%
O=C(c1ccccc1)C1CCC1 | 107%
CCOC(=O)C(=O)C=P(c1ccccc1)(c1ccccc1)c1ccccc1 | 101%
O=[N+]([O-])c1cccc(C(F)(F)F)c1 | 107%
CCCC(=O)Nc1ccc2c(c1)CN1C(=O)c3ccccc3C1=N2 | 99.2%
CC(C)=NNc1ccc([N+](=O)[O-])cc1[N+](=O)[O-] | 93.8%
CC(=O)OCC1=CC2OC(=O)C3=COC(OC4OC(CO)C(O)C(O)C4O)C1C32 (stereo unspecified) | 98.9%
COc1nc(N)nc2c1ncn2C1OC(CO)CC1O (stereo unspecified) | 95.4%
Nc1ccc(C(=O)c2ccc(N)c(Br)c2)cc1Br | 34%
CO[C@H]1C[C@@H]2CC[C@@H](C)[C@@](O)(O2)C(=O)C(=O)N2CCCC[C@H]2C(=O)O[C@H]([C@H](C)C[C@@H]2CC[C@@H](O)[C@H](OC)C2)CC(=O)[C@H](C)C=C(C)[C@@H](O)[C@@H](OC)C(=O)[C@H](C)C[C@H](C)/C=C/C=C/C=C1C | 46.9%
CC(=O)OCCC(C)CCC=C(C)C (stereo unspecified) | 108%
CCOC(=O)c1cc(/C=C/c2cccc(Cl)c2)on1 | 97.7%
COC(=O)C(C)Oc1ccc(OC#N)cc1 (stereo unspecified) | 102%
Cc1cc(N)ccc1-c1ccc(N)cc1C | 101%
CCC1NC(=O)C(NC(=O)c2ncccc2O)C(C)OC(=O)C(c2ccccc2)NC(=O)C2CC(=O)CCN2C(=O)C(Cc2ccc(N(C)C)cc2)N(C)C(=O)C2CCCN2C1=O (stereo unspecified) (tested in a mixture with another compound) ({Picolinoyl(3-OH)}-T[Abu]P[ξNMePhe(4-NMe2)][ξPip(4-oxo)][Phg]; ester 1-C; configuration not given here) | 67.4%
COc1ccc2c(NCCCCCCCCNc3c4ccccc4nc4cc(OC)ccc34)c3ccccc3nc2c1 | -100% (active)
CC1(O)OC(COc2ccc(Cl)cc2)COC1O (stereo unspecified) | 105%

Structure (SMILES) | growth
CCN(CC)C(=O)/C=C(/C)c1ccccc1 | 101%
N=c1c(C(=O)OCc2ccccc2)ncc(CCl)n1O | 81.6%
COC(=O)c1[nH]c(=O)c(C#N)c(C(=O)OC)c1C(=O)c1ccccc1 | 100%
CCCNC(=O)c1ccc(S(N)(=O)=O)cc1 | 75.4%
O=C(c1ccc(O)cc1)c1ccc(O)cc1 | 98.8%
NC(=O)N/N=C\c1ccco1 | 104%
O=S(=O)(O)CC(O)CN1CCN(CCO)CC1 (stereo unspecified) | 105%
Cc1ccc(C)n1-c1ccsc1C(=O)NNC(=O)C(Cl)Cl | 101%
O=c1cc(-c2ccccc2)oc2c1ccc1ccccc12 | 99.4%
Oc1ccc(N=Nc2ccc(Br)cc2)c(O)c1 | 15.6%
O=c1c2ccccc2c(Br)c(Br)c2ccccc12 | 84.3%
C/C(=C\c1cc(Cl)ccc1OCC(=O)O)[N+](=O)[O-] | 117%
COC(=O)/C=C\C(=O)OC | 103%
O=C(O)c1cc([N+](=O)[O-])ccc1Cl | 99.2%
N#Cc1c(N)sc(=S)c2c1CCCC2 | 104%
CCOC(=O)c1[nH]c(C)c(C(=O)O)c1C | 110%
C#C[C@H]1CCCCCC1O (stereo partly specified) | 103%
Nc1nc(N)c2cc(S(=O)(=O)c3cccc(C(F)(F)F)c3)ccc2n1 | 38.1%
CCN(CC)CCCC(C)Nc1ccnc(/C=C/c2ccc(Cl)cc2)c1 (stereo unspecified) | 45.2%

The molecules below were run on COLO 205 colon in the same assay as above. Conditions: 10 µM.

Structure (SMILES) | growth
Nc1nc2c(c(-c3nc(N)nc4c3CCc3ccccc3-4)n1)CCc1ccccc1-2 | 116%
CCOC(=O)CCCS(C)(=O)=O | 110%
COc1ccccc1NC(=O)C1=C(C)NC(C)=C(C(=O)Nc2ccccc2OC)C1c1cccc([N+](=O)[O-])c1 | 89.3%
O=C(c1ccccc1)C1CCC1 | 112%
CCOC(=O)C(=O)C=P(c1ccccc1)(c1ccccc1)c1ccccc1 | 110%
O=[N+]([O-])c1cccc(C(F)(F)F)c1 | 108%
CCCC(=O)Nc1ccc2c(c1)CN1C(=O)c3ccccc3C1=N2 | 109%
CC(C)=NNc1ccc([N+](=O)[O-])cc1[N+](=O)[O-] | 84.9%
CC(=O)OCC1=CC2OC(=O)C3=COC(OC4OC(CO)C(O)C(O)C4O)C1C32 (stereo unspecified) | 114%
COc1nc(N)nc2c1ncn2C1OC(CO)CC1O (stereo unspecified) | 104%
Nc1ccc(C(=O)c2ccc(N)c(Br)c2)cc1Br | -30.6% (active)
CO[C@H]1C[C@@H]2CC[C@@H](C)[C@@](O)(O2)C(=O)C(=O)N2CCCC[C@H]2C(=O)O[C@H]([C@H](C)C[C@@H]2CC[C@@H](O)[C@H](OC)C2)CC(=O)[C@H](C)C=C(C)[C@@H](O)[C@@H](OC)C(=O)[C@H](C)C[C@H](C)/C=C/C=C/C=C1C | 61.3%
CC(=O)OCCC(C)CCC=C(C)C (stereo unspecified) | 114%
CCOC(=O)c1cc(/C=C/c2cccc(Cl)c2)on1 | 119%
COC(=O)C(C)Oc1ccc(OC#N)cc1 (stereo unspecified) | 107%
Cc1cc(N)ccc1-c1ccc(N)cc1C | 103%
CCC1NC(=O)C(NC(=O)c2ncccc2O)C(C)OC(=O)C(c2ccccc2)NC(=O)C2CC(=O)CCN2C(=O)C(Cc2ccc(N(C)C)cc2)N(C)C(=O)C2CCCN2C1=O (stereo unspecified) (tested in a mixture with another compound) ({Picolinoyl(3-OH)}-T[Abu]P[ξNMePhe(4-NMe2)][ξPip(4-oxo)][Phg]; ester 1-C; configuration not given here) | 27%
COc1ccc2c(NCCCCCCCCNc3c4ccccc4nc4cc(OC)ccc34)c3ccccc3nc2c1 | -100% (active)
CC1(O)OC(COc2ccc(Cl)cc2)COC1O (stereo unspecified) | 126%

Structure (SMILES) | growth
CCN(CC)C(=O)/C=C(/C)c1ccccc1 | 106%
N=c1c(C(=O)OCc2ccccc2)ncc(CCl)n1O | 116%
COC(=O)c1[nH]c(=O)c(C#N)c(C(=O)OC)c1C(=O)c1ccccc1 | 123%
CCCNC(=O)c1ccc(S(N)(=O)=O)cc1 | 132%
O=C(c1ccc(O)cc1)c1ccc(O)cc1 | 108%
NC(=O)N/N=C\c1ccco1 | 119%
O=S(=O)(O)CC(O)CN1CCN(CCO)CC1 (stereo unspecified) | 106%
Cc1ccc(C)n1-c1ccsc1C(=O)NNC(=O)C(Cl)Cl | 120%
O=c1cc(-c2ccccc2)oc2c1ccc1ccccc12 | 85.8%
Oc1ccc(N=Nc2ccc(Br)cc2)c(O)c1 | 129%
O=c1c2ccccc2c(Br)c(Br)c2ccccc12 | 55%
C/C(=C\c1cc(Cl)ccc1OCC(=O)O)[N+](=O)[O-] | 115%
COC(=O)/C=C\C(=O)OC | 118%
O=C(O)c1cc([N+](=O)[O-])ccc1Cl | 107%
N#Cc1c(N)sc(=S)c2c1CCCC2 | 111%
CCOC(=O)c1[nH]c(C)c(C(=O)O)c1C | 112%
C#C[C@H]1CCCCCC1O (stereo partly specified) | 111%
Nc1nc(N)c2cc(S(=O)(=O)c3cccc(C(F)(F)F)c3)ccc2n1 | 62.5%
CCN(CC)CCCC(C)Nc1ccnc(/C=C/c2ccc(Cl)cc2)c1 (stereo unspecified) | -64.4% (active)
